B1: Caulobacter ParB omega fusion; a variant is named by its letters at X, in order, B8GW30 (parent)
chain: MESVVVGEPGMSEGRRGLGRGLSALLGEVDAAPAQAPGEQLGGSREAPIEILQRNPDQPRRTFREEDLEDLSNSIREKGVLQPILVRPSPDTAGEYQIVAGERAWRAAQRAGLKTVPIMVRELDDLAVLEIGIIENVQRADLNVLEEALSYKVLMEKFERTQENIAQTIGKSXSHVANXMRLLXLPDEVQSYLVSGELTAXHARAIAAAADPVALAKQIIEGGLSVRETEALARKAPNLSAGKSKGGRPPRVKDTDTQALESDLSSVLGLDVSIDHRGSTGTLTITYATLEQLDDLCNRLTRGI

Experimental findings from a collection of fitness landscapes (doi:10.1016/j.celrep.2020.107928) are described below.

In all, about 81,000 sequences were measured (“one-hybrid fitness for binding parS DNA”: median about -0.17, highest 2% from about 0.51 on). The full list was thinned out, with the highest values kept by preference.

The variants in this experiment derive from B1. Put plainly: one-hybrid fitness for binding parS DNA (scaled: cognate 1, non-cognate 0); higher = stronger binding. As to conditions: with parS DNA site. The procedure, abridged: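 In E. coli USO, a HIS3 reporter with its site placed 19 bp from the promoter was used to select Caulobacter ParB variants randomised at four specificity codons. Growth lasted 48 hours at 37°C on histidine-free M9 containing 0.1 mM IPTG and 5 mM 3-AT. Fitness was taken as the log change in variant-to-wild-type read ratio from Illumina sequencing of pre- and post-selection plasmids, rescaled between the non-cognate and cognate sites.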
As to SLKT, the “one-hybrid fitness for binding parS DNA” value is at most 0.2.
The value for GRNC was at most 0.2; that for RCRS was 0.877; that for RPYS was at most 0.2.
Consider RCRD, for which the “one-hybrid fitness for binding parS DNA” value was at most 0.2.
On to RCYS, for which the “one-hybrid fitness for binding parS DNA” value was 1.
As to RSRD, the “one-hybrid fitness for binding parS DNA” value is at most 0.2.
As for RPRS, the “one-hybrid fitness for binding parS DNA” value is at most 0.2.
The figure for RCYP is at most 0.2; for RSRN it is 0.416; for RSRS it is 0.913.
Regarding SCVM, the “one-hybrid fitness for binding parS DNA” value is at most 0.2.
Consider FTPD, for which the “one-hybrid fitness for binding parS DNA” value is at most 0.2.
The value for ALCC was at most 0.2; that for WPLG was at most 0.2; that for IPVF was at most 0.2.
In the case of FYHT, the “one-hybrid fitness for binding parS DNA” value is at most 0.2.
RINH: the “one-hybrid fitness for binding parS DNA” value amounted to 0.284.
As for RIND, the “one-hybrid fitness for binding parS DNA” value came out at 0.258.
In the case of RPNY, the “one-hybrid fitness for binding parS DNA” value is at most 0.2.
Turning to RIDD, the “one-hybrid fitness for binding parS DNA” value is at most 0.2.
The figure for RIDY is 0.396; for RINY it is 0.513; for RINS it is 0.923.
The figure for RIDS is 0.987; for RIDH it is 0.231; for TGRK it is at most 0.2.
For MPPM, the “one-hybrid fitness for binding parS DNA” value is at most 0.2.
WDNC: the “one-hybrid fitness for binding parS DNA” value was at most 0.2.
Regarding KSER, the “one-hybrid fitness for binding parS DNA” value is at most 0.2.
The value for STLE was at most 0.2; that for DQQL was at most 0.2.
The value for GHWC was at most 0.2; that for KPDR was at most 0.2; that for TRSC was at most 0.2.
On to NTIS, for which the “one-hybrid fitness for binding parS DNA” value was at most 0.2.
For RPCA, the “one-hybrid fitness for binding parS DNA” value is at most 0.2.
For RTCA, the “one-hybrid fitness for binding parS DNA” value was 0.572.
Take RMCA: the “one-hybrid fitness for binding parS DNA” value was determined as 0.633.
The figure for RSCA is 0.579; for RGCA it is at most 0.2; for RNCA it is 0.348.
RCCA: the “one-hybrid fitness for binding parS DNA” value came out at 0.677.
The value for RWCA was 0.317; that for RKCA was 0.503.
In the case of QSLF, the “one-hybrid fitness for binding parS DNA” value is at most 0.2.
For QAWS, the “one-hybrid fitness for binding parS DNA” value was at most 0.2.
The value for ATLF was at most 0.2; that for PAPL was at most 0.2; that for PDPW was at most 0.2.
For DFDR, the “one-hybrid fitness for binding parS DNA” value is at most 0.2.
For the variant QQYT, the “one-hybrid fitness for binding parS DNA” value is at most 0.2.
Consider KPHF, for which the “one-hybrid fitness for binding parS DNA” value is at most 0.2.
The figure for DHCA is at most 0.2; for RHCA it is 0.55; for LGTH it is at most 0.2.
The figure for RQTK is at most 0.2; for RQTG it is 1.01.
RQTD: the “one-hybrid fitness for binding parS DNA” value was 0.217.
The value for RQTP was at most 0.2; that for RQTS was 0.984; that for RQTN was 0.43.
Regarding RQTF, the “one-hybrid fitness for binding parS DNA” value was determined as 0.211.
On to RQTQ, for which the “one-hybrid fitness for binding parS DNA” value was at most 0.2.
RQTT: the “one-hybrid fitness for binding parS DNA” value came out at 0.929.
The value for RQTC was 0.966.
For RQTM, the “one-hybrid fitness for binding parS DNA” value came to 0.331.
Take RQTH: the “one-hybrid fitness for binding parS DNA” value is at most 0.2.
The value for KANM was at most 0.2; that for NRAG was at most 0.2; that for PIVT was at most 0.2.
The figure for QDIR is at most 0.2; for IPSC it is at most 0.2.
The value for PVWG was at most 0.2; that for CTRC was at most 0.2; that for QFWR was at most 0.2.
Turning to VWSI, the “one-hybrid fitness for binding parS DNA” value is at most 0.2.
The value for QVFN was at most 0.2.
For RFNE, the “one-hybrid fitness for binding parS DNA” value was at most 0.2.
On to RFDF, for which the “one-hybrid fitness for binding parS DNA” value was at most 0.2.
For RFDC, the “one-hybrid fitness for binding parS DNA” value is 0.793.
As to AFNC, the “one-hybrid fitness for binding parS DNA” value is at most 0.2.
For the variant NFDC, the “one-hybrid fitness for binding parS DNA” value is at most 0.2.
The value for RFNC was 0.94; that for PPHC was at most 0.2.
The figure for DNGY is at most 0.2; for RIHC it is 0.977.
The figure for RINC is 0.955.
Take RINF: the “one-hybrid fitness for binding parS DNA” value was 0.201.
Take RINM: the “one-hybrid fitness for binding parS DNA” value was determined as 0.381.
The value for RILC was 0.97; that for RILM was 0.333; that for RIYR was at most 0.2.
The value for RIYQ was at most 0.2.
For the variant RIHK, the “one-hybrid fitness for binding parS DNA” value is at most 0.2.
Take RIHQ: the “one-hybrid fitness for binding parS DNA” value was at most 0.2.
The value for RILR was at most 0.2; that for RIYC was 0.964; that for RNGM was at most 0.2.
The figure for LKKY is at most 0.2; for QVQI it is at most 0.2.
The value for YEHV was at most 0.2; that for QGHV was at most 0.2.
Regarding HFFL, the “one-hybrid fitness for binding parS DNA” value was at most 0.2.
As to LRSA, the “one-hybrid fitness for binding parS DNA” value was at most 0.2.
The figure for AADE is at most 0.2.
Turning to CFNA, the “one-hybrid fitness for binding parS DNA” value is at most 0.2.
In the case of WWKS, the “one-hybrid fitness for binding parS DNA” value was at most 0.2.
For the variant ECSL, the “one-hybrid fitness for binding parS DNA” value was at most 0.2.
With PWPM, the “one-hybrid fitness for binding parS DNA” value is at most 0.2.
PHSN: the “one-hybrid fitness for binding parS DNA” value was at most 0.2.
The figure for LVPK is at most 0.2; for MIPM it is at most 0.2; for QNKH it is at most 0.2.
With NKQR, the “one-hybrid fitness for binding parS DNA” value is at most 0.2.
The figure for RIRC is 0.847; for RIDQ it is at most 0.2; for RICP it is at most 0.2.
The figure for RISC is 0.969; for RISP it is 0.209; for RISH it is 0.259.
The figure for RIRQ is at most 0.2.
As for RICF, the “one-hybrid fitness for binding parS DNA” value was 0.282.
The figure for RIDK is at most 0.2.
As for RICC, the “one-hybrid fitness for binding parS DNA” value stood at 0.92.
The value for RIRF was 0.247.
On to RIDC, for which the “one-hybrid fitness for binding parS DNA” value was determined as 0.866.
For QALV, the “one-hybrid fitness for binding parS DNA” value was at most 0.2.
On to MYER, for which the “one-hybrid fitness for binding parS DNA” value is at most 0.2.
On to ARTT, for which the “one-hybrid fitness for binding parS DNA” value is at most 0.2.
Take ANKV: the “one-hybrid fitness for binding parS DNA” value was at most 0.2.
In the case of AYCY, the “one-hybrid fitness for binding parS DNA” value is at most 0.2.
For the variant ALWS, the “one-hybrid fitness for binding parS DNA” value was at most 0.2.
For the variant ECMV, the “one-hybrid fitness for binding parS DNA” value is at most 0.2.
The value for RYVQ was at most 0.2.
The value for RYKR was at most 0.2; that for RYVC was 0.907; that for RYVF was at most 0.2.
Consider RYKC, for which the “one-hybrid fitness for binding parS DNA” value came out at 0.752.
The figure for RYKM is 0.369; for TTLV it is at most 0.2.
The figure for NFAT is at most 0.2; for RFFM it is at most 0.2; for RFAT it is 0.79.
The value for RFFF was at most 0.2; that for DFAT was at most 0.2; that for RFFT was 0.582.
For the variant QAHK, the “one-hybrid fitness for binding parS DNA” value is at most 0.2.
The value for TRYI was at most 0.2; that for RYKD was at most 0.2.
The value for RYKP was at most 0.2.
The value for RYVY was 0.357; that for RYVH was 0.253.
With RYYY, the “one-hybrid fitness for binding parS DNA” value amounted to 0.462.
For the variant RYVN, the “one-hybrid fitness for binding parS DNA” value amounted to 0.364.
Consider RYKS, for which the “one-hybrid fitness for binding parS DNA” value was 0.793.
The figure for RYVS is 0.976.
